# Measurements as given in the supplement of paper PMC12669032.
# A number with no mark means an inactive call.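 The calls were made as follows: active = AUC reduced over 20% with Padj below 0.05 in at least 2 of 3 replicates; inactive = otherwise.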
# Legend:
# Experiment in all cases: growth AUC relative to DMSO control (median of replicates) (fraction); higher = more growth (less inhibition), active = hit call of the paper
# Details in all cases: 20 µM; 24 h
# Coprococcus comes = tested on: Coprococcus comes
# How it was run: (§1)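 Area under the growth curve was normalised to the plate median of solvent-only wells, except on the industrial chemical plate, where row and column medians were used. Curves came from gut bacterial monocultures grown anaerobically at 37 °C in mGAM with 20 µM compound (1% DMSO), starting at OD600 0.05 and read at OD600 every hour for 24 h. The minimum OD of each curve was set to 0, and values are medians of three biological replicates grown on separate days.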
# Escherichia coli ED1a = tested on: Escherichia coli ED1a
# How it was run: as §1
# Escherichia coli IAI1 = tested on: Escherichia coli IAI1
# How it was run: as §1
# Eubacterium rectale = tested on: Eubacterium rectale
# How it was run: as §1
# [1] = tested on: Fusobacterium nucleatum subsp. animalis
# How it was run: as §1
# Lactobacillus gasseri = tested on: Lactobacillus gasseri
# How it was run: as §1
# Lactobacillus paracasei = tested on: Lactobacillus paracasei
# How it was run: as §1
# Odoribacter splanchnicus = tested on: Odoribacter splanchnicus
# How it was run: as §1
# [2] = tested on: Parabacteroides distasonis
# How it was run: as §1
# Parabacteroides merdae = tested on: Parabacteroides merdae
# How it was run: as §1
# Roseburia intestinalis = tested on: Roseburia intestinalis
# How it was run: as §1
# Streptococcus salivarius = tested on: Streptococcus salivarius
# How it was run: as §1
SMILES,growth AUC (Coprococcus comes),growth AUC (Escherichia coli ED1a),growth AUC (Escherichia coli IAI1),growth AUC (Eubacterium rectale),growth AUC [1],growth AUC (Lactobacillus gasseri),growth AUC (Lactobacillus paracasei),growth AUC (Odoribacter splanchnicus),growth AUC [2],growth AUC (Parabacteroides merdae),growth AUC (Roseburia intestinalis),growth AUC (Streptococcus salivarius)
CNC(=O)Oc1cc(C)c(SC)c(C)c1,1.01,0.987,0.967,0.982,0.984,0.883,0.931,1.11,1.02,0.912,0.928,0.968
CNC(=O)CSP(=O)(OC)OC,1.04,1.01,1.03,1.01,1.04,1.06,1.05,1.05,1.02,1.01,1.02,1.01
CN(C)C(=O)Nc1cccc(OC(=O)NC(C)(C)C)c1,0.974,0.995,0.972,1.19,1.07,0.934,0.934,0.551 (active),1.01,0.959,1.05,0.975
CCOP(=S)(OCC)SCS(=O)C(C)(C)C (stereo not given),1.05,1.04,1.01,1.01,1.07,0.959,0.754,1.04,1.01,1.01,1.04,1.04
Cc1ccc(-c2c(Cl)nc(C#N)n2S(=O)(=O)N(C)C)cc1,1.03,0.944,1.02,0.992,1.09,1,1.03,0.989,0.551 (active),0.818,0.995,0.956
C#CCOc1ccc(CCNC(=O)C(OCC#C)c2ccc(Cl)cc2)cc1OC (stereo not given),0.992,1.01,0.996,1.04,0.943,0.926,0.98,1.03,0.689 (active),0.948,0.959,0.984
COC(=O)C(C)N(C(=O)Cc1ccccc1)c1c(C)cccc1C (stereo not given),0.967,0.995,0.972,0.916,0.917,0.888,0.98,0.96,0.985,0.944,0.975,0.96
ClC1=C(Cl)[C@]2(Cl)C3CC=CC3[C@@]1(Cl)C2(Cl)Cl (stereo not given in full),0.942,0.99,1.01,0.951,0.846,0.989,1.03,0.987,1.04,0.984,1,1
NCCO.O=C(O)c1nc(Cl)ccc1Cl,1.05,1.01,1.01,0.912,1.04,0.979,1.02,1.02,1.02,1.01,1.03,1.05
N#Cc1cc(I)c(O)c(I)c1,1.02,0.891,0.764 (active),0.954,0.828,0.95,0.982,0.853,0.814,0.802,0.993,0.898
COc1cc(OC)nc(NC(=O)NS(=O)(=O)c2ncccc2C(=O)N(C)C)n1,0.966,1.05,0.972,0.999,1.05,0.93,0.889,1.03,1.02,0.988,1.01,0.975
O=c1c2cc(F)ccc2nc(-n2cncn2)n1-c1ccc(Cl)cc1Cl,0.999,0.987,0.99,0.963,0.976,1.05,0.634,0.977,1.02,0.93,0.975,1.02
OCC1C(CO)C2(Cl)C(Cl)=C(Cl)C1(Cl)C2(Cl)Cl (stereo not given),0.934,0.994,0.975,1.07,1,0.827,1.01,0.59 (active),1.09,0.892,0.953,0.82
O=C(O)C1(O)c2ccccc2-c2ccc(Cl)cc21 (stereo not given),0.972,0.998,0.975,0.947,0.982,1.05,0.997,1.01,0.979,0.987,0.991,0.982
CCOC(=O)c1ccccc1S(=O)(=O)NC(=O)Nc1nc(Cl)cc(OC)n1,0.988,1.03,1.02,1.05,1.07,0.969,1.05,1.1,1.07,1.04,1.01,0.972
O=[N+]([O-])c1ccc(O)c([N+](=O)[O-])c1,0.904,0.998,0.998,1.02,0.927,1.06,0.97,0.673,0.948,0.985,0.912,0.992
CCOC(=O)C(O)(c1ccc(Cl)cc1)c1ccc(Cl)cc1,0.953,1.03,0.968,1.02,0.879,1.03,0.979,0.992,0.823,0.92,1.03,0.978
CCNc1nc(Cl)nc(NCC)n1,1.01,1.05,1.03,0.961,0.977,1.09,1,0.998,1.01,1.01,0.968,1.03
COC(=O)Nc1nc2ccccc2[nH]1,1.05,1.04,1.01,0.854,1.03,1.14,0.862,0.997,1.03,0.981,1,0.971
CC1(C)[C@H](C=C(Cl)Cl)[C@H]1C(=O)OCc1c(F)c(F)cc(F)c1F,1,1.01,1.03,0.957,1.04,1.02,0.947,1.02,0.999,0.989,0.946,1.02
